# Test results published in article PMC7819943, “Rice protein-binding microarrays: a tool to detect cis-acting elements near promoter regions in rice”.
# In all, about 68,000 sequences were measured (“fluorescence intensity (a.u.)”: median about 9,100, highest 2% from about 16,000 on). Only a selection was taken, and the highest values are over-represented in it overall.
# Target: OsWRKY34 (Oryza sativa, UniProt Q0JBA9 1-250)
# Test: protein-binding microarray (RPBM); PBS, 2% BSA, 51.3 ng/ul salmon testes DNA, 50 uM zinc acetate, 200 nM TF, 25 C, 1 h; high values mean tight binding
# Details: protein: recombinant; tags: N-terminal polyhistidine and DsRed monomer fusion (pET32a); label: CyDye5-dUTP incorporated in the synthesized complementary strand; 3' TTTTT single-stranded linker to array surface; dsDNA, one strand shown
# Summary of the method: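 Using Ni–NTA, transcription factors fused N-terminally to polyhistidine and DsRed were purified after expression in E. coli BL21-CodonPlus. These were incubated at 200 nM with a blocked, double-stranded custom Agilent array for 1 h at 25 °C in a buffer containing 50 µM zinc acetate, and the array was washed. The binding signal is per-feature fluorescence intensity (arbitrary units) on an Axon 4000B scanner.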
# Sequence of OsWRKY34 (Q0JBA9 entry or part of it): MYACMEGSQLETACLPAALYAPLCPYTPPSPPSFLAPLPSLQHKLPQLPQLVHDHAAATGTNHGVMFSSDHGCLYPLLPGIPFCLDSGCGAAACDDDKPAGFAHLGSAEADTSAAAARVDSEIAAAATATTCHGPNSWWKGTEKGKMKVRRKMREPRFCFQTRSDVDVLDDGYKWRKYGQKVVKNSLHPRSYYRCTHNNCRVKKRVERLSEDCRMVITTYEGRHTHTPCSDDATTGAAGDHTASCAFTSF
row,Sequence,binding signal
1,GTGTGGCGGACATGTGGGCCCATGATTTTTATTATTTTTCCGGAGTCACCTAGTGCAG,9790 fluorescence intensity (a.u.)
2,TGGGATGTATTTGAGTTGTGATGCATTTCTTTTAGGATTTCGGAGTCACCTAGTGCAG,8310 fluorescence intensity (a.u.)
3,CAGAGCAGGGGAGGGGAGGGGAGGGGATCCTGGTGAGCCTCGGAGTCACCTAGTGCAG,17600 fluorescence intensity (a.u.)
4,AAATGTGCTAAAAAGTCAACGGTGTCAAACATTTCGAAATCGGAGTCACCTAGTGCAG,16400 fluorescence intensity (a.u.)
5,TGGTGTAGGGTTATGATTGGATGAGTAGTGGAGGTAGGTACGGAGTCACCTAGTGCAG,9780 fluorescence intensity (a.u.)
6,TTCAGTTTTTGCTTGCAACGTTTGACCACTCGTCTTATTCCGGAGTCACCTAGTGCAG,15600 fluorescence intensity (a.u.)
7,GAGGTGGCTTTGGCGGCGGAGTGGGAGGCGGTGGTGGTGGCGGAGTCACCTAGTGCAG,10000 fluorescence intensity (a.u.)
8,TTTATTTCCTAGATTAATTCTGATATGTTTCTATGTTTTACGGAGTCACCTAGTGCAG,9260 fluorescence intensity (a.u.)
9,CTGTATGGCCACCGTCGCAGCTCGTCCTACACGTTTCTCACGGAGTCACCTAGTGCAG,10600 fluorescence intensity (a.u.)
10,AGGGTTTTTTTTGTCACTTTCGTTGTCAGTTTCTTTTTTCCGGAGTCACCTAGTGCAG,14100 fluorescence intensity (a.u.)
11,TTAAACGGTCATTCTTGTGTTTTTCCTGTATTTTCTAATCCGGAGTCACCTAGTGCAG,9220 fluorescence intensity (a.u.)
12,TTGCTCTCACATTTCGTGCACTACATCTTCTCGGTGGTCCCGGAGTCACCTAGTGCAG,8380 fluorescence intensity (a.u.)
13,ACGTCCAAATCACATTATATCAGTTCCTGTTTGTAACCGCCGGAGTCACCTAGTGCAG,8550 fluorescence intensity (a.u.)
14,GCATATAATTAGTTTACCATGGCTTTAATCAATCATATGCCGGAGTCACCTAGTGCAG,29300 fluorescence intensity (a.u.)
15,GAGTAGAGGTGGGAGGAAGCGGTGGTGTGGTGGGGTGGGGCGGAGTCACCTAGTGCAG,22100 fluorescence intensity (a.u.)
16,GTCCTATCGCGTAGCCCACACTCCACCCTATCGCGCCTTCCGGAGTCACCTAGTGCAG,11500 fluorescence intensity (a.u.)
17,ATGCCCATTTTGTAGCGTCGATTCTTGTTTCTGCTTGATTCGGAGTCACCTAGTGCAG,10300 fluorescence intensity (a.u.)
18,TATCCGATCCATGGCGTTCTCTTGAGTCCAGAGAGTATTTCGGAGTCACCTAGTGCAG,8460 fluorescence intensity (a.u.)
19,ATCACATCAACCTGTCATATACACACAACTTTTCAGTCATCGGAGTCACCTAGTGCAG,8530 fluorescence intensity (a.u.)
20,TGTTTTATTTTTAGGATACTTCTACCTTTTTTCGCTTTGACGGAGTCACCTAGTGCAG,9510 fluorescence intensity (a.u.)
21,GGGGCTGCTTGGGCTTGTGTTGTTTTTTTGGCAGATGCATCGGAGTCACCTAGTGCAG,19100 fluorescence intensity (a.u.)
22,CTCCGTCGCTGACTGCAACCTCCACCCACACGGCACCCATCGGAGTCACCTAGTGCAG,8090 fluorescence intensity (a.u.)

row,Sequence,binding signal
1,TGGGGATGGCGGAGGTTAGCGGCGCGCTTTTTTTTCTATTCGGAGTCACCTAGTGCAG,14500 fluorescence intensity (a.u.)
2,TTCTTTGGATTTGATTGGTGCCGCCTTTTTTCGCTATTGACGGAGTCACCTAGTGCAG,15600 fluorescence intensity (a.u.)
3,GGTTTCGGTCTCGGTTTTTTCGGTTCGGTTCTTCGGTTCGCGGAGTCACCTAGTGCAG,9660 fluorescence intensity (a.u.)
4,TTTGTTTTTTTTGCTTATTTAGTTTTTTTTTCAGCTTTTTCGGAGTCACCTAGTGCAG,17300 fluorescence intensity (a.u.)
5,AGCCACAAATCCTTATTCGTTCAATTGTTTTTCTTCCTCTCGGAGTCACCTAGTGCAG,8140 fluorescence intensity (a.u.)
6,CTAGTAGTGCACACAAGCGGCAGCAGGAGGGGAGGGTGGTCGGAGTCACCTAGTGCAG,9190 fluorescence intensity (a.u.)
7,ATTCGAGATCAGCTTTCTCTTCTATTTTGCTACTAGTTCTCGGAGTCACCTAGTGCAG,13000 fluorescence intensity (a.u.)
8,CGTCGATGCCAATACAATAACCATCATCATCATCATCATTCGGAGTCACCTAGTGCAG,8210 fluorescence intensity (a.u.)
9,GGTTTTTATGGGGTTGCTCTTTGATTTTTTTTTTCTCCTGCGGAGTCACCTAGTGCAG,12200 fluorescence intensity (a.u.)
10,CTTCTTCCATCCAACCCATTGCATGGTGTATTTTCCATATCGGAGTCACCTAGTGCAG,8320 fluorescence intensity (a.u.)
11,GCCCCATCCACCGCACCACACGTCTCTTTTTTTCGCGACTCGGAGTCACCTAGTGCAG,14600 fluorescence intensity (a.u.)
12,ACGGCCTAGTTTTGGTTGAAGTTTTTGGTAGGGGTTAGTTCGGAGTCACCTAGTGCAG,12300 fluorescence intensity (a.u.)
13,GAGGCGGGTGGGCGAGCTCCGGCGGCGGCGGGGTGGCCTTCGGAGTCACCTAGTGCAG,15800 fluorescence intensity (a.u.)
14,TGGATCTGGTGTGTTAGTTTGGATTTGTGTTTGTCCTTTTCGGAGTCACCTAGTGCAG,12600 fluorescence intensity (a.u.)
15,CGCTGACCACGTTGACCATCTTCCATTTCTTCCCCTCGCCCGGAGTCACCTAGTGCAG,18600 fluorescence intensity (a.u.)
16,CACAGCGTCCACACCCGCGCCGCCGCCGCCCTCACCCTCGCGGAGTCACCTAGTGCAG,8760 fluorescence intensity (a.u.)
17,TTGACTTTTTCTCACATGTTTGACCATTCGTCTTATTCAACGGAGTCACCTAGTGCAG,15400 fluorescence intensity (a.u.)
18,GTAACCCTAATTTCAGAAACTAAACACAGTCACGTAAGAACGGAGTCACCTAGTGCAG,65500 fluorescence intensity (a.u.)
19,CGGGAGGAGGGAGGTTGTTTCGTCTGGGGTTTGATTGGGACGGAGTCACCTAGTGCAG,18200 fluorescence intensity (a.u.)
20,GGCGGCCAGATCCGGGGCTGGGGAGGCGACGGCGGCGGGGCGGAGTCACCTAGTGCAG,8710 fluorescence intensity (a.u.)
21,GGGAGGGGAGGACGGCGACGGCGGCGGCGGCGGGGTGTGGCGGAGTCACCTAGTGCAG,10800 fluorescence intensity (a.u.)
